For assay [1], the target named is Glutathione peroxidase 1 (Homo sapiens) (UniProt P07203). Nature of the assay: Primary qHTS Assay for Inhibitors of Recombinant Selenoprotein Glutathione Peroxidase 1 (GPX1) (AID 1845191). For activity, negative = inhibition: % is set by controls: 0 for no effect and ±100 for the full control effect. Note: nearly all actives have a fitted effect of over 65% in size. Put shortly: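 GR-coupled readout: NADPH consumption tracked by fluorescence, ex 340/em 450 nm, at t=0 and after 15 min at RT. Final mix 10 nM GPX1, 1 mM GSH, 0.5 mM CHP, 0.5 mM NADPH, 100 nM GR, 0.01% BSA, following 30 min enzyme–compound preincubation.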
A general note: In qHTS, concentration-response curves come from the screen itself.

Assay [2] concerns the target Phospholipid hydroperoxide glutathione peroxidase GPX4 (Homo sapiens) (UniProt P36969). As to the kind of experiment: Primary qHTS Assay for Inhibitors of Recombinant Selenoprotein Glutathione Peroxidase 4 (GPX4) (AID 1845192). Note: nearly all actives have a fitted effect of over 65% in size. In short, it runs like this:
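Steps: GPX4 plus compound, 30 min RT; add GR/GSH/NADPH master mix; start with cumene hydroperoxide; read 340/450 nm fluorescence at 0 and 15 min. Finals were 200 nM GPX4, 1 mM GSH, 0.5 mM CHP, 0.5 mM NADPH, 100 nM GR.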

Assay [3] deals with Luciferin 4-monooxygenase (Photinus pyralis) (UniProt P08659). As to the kind of experiment: Primary firefly luciferase (FLuc) qHTS assay for identification of artifact compounds. (AID 1845220). Note: nearly all actives have a fitted effect of over 60% in size. In short, it runs like this:
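D-luciferin and ATP (10 uM each, final) in Tris acetate buffer pH 7.6 were incubated with compounds for 15 min at room temperature. The reaction was started with 10 nM Photinus pyralis luciferase and luminescence read after 5 min. Percent inhibition was fitted to a 4-parameter Hill equation.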

Assay [4] is described as follows: Primary fluorescence-based thiol-reactive (MSTI) qHTS assay for identification of artifact compounds. (AID 1845221).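 For activity change, negative = thiol reactive: series mostly up to about 54 µM; thiol-reactive compounds lower the probe fluorescence signal.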 Note: nearly all actives have a fitted effect of over 65% in size. Note: potency is the fitted concentration of half-maximal effect. Put shortly: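 MSTI probe at 4 uM final in 2% DMSO/PBS pH 7.4; compounds, 1 h at room temperature in dark. Fluorescence Ex/Em 525/598 nm, normalised to Acetyl-MSTI and MSTI, fitted to 4-parameter Hill.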
For assay [5], the system named is Nanoluciferase (engineered Oplophorus gracilirostris luciferase). Nature of the assay: Primary Nanoluciferase (NLuc) qHTS assay for identification of artifact compounds. (AID 1845222).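 Note: series mostly up to about 54 µM; 0% = DMSO and -100% = no enzyme.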 In short, it runs like this: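 Diluted conditioned medium from NLuc-expressing S16 cells treated with compounds for 15 min at room temperature, then Nano-Glo substrate added; luminescence read after 5 min. Percent inhibition versus no-enzyme and DMSO controls fitted to 4-parameter Hill equation.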

A short description of assay [6]: Primary redox qHTS assay for identification of artifact compounds. (AID 1845223).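 Note: 0% = DMSO and 100% = reference compound.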 Put shortly:
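Redox-cycling detection via DTT (250 uM final) oxidation coupled to Amplex Red (25 uM)/HRP (250 mU/mL) in HBSS. 15 min preincubation plus 30 min after DTT, room temperature. Ex/Em 525/598 nm; 4-parameter Hill fit against DMSO and 10 uM DA3003.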

Unmarked numbers belong to inactive results. Inconclusive results are not listed. Calls of active or inactive are those of the source. Calls come from the whole dose curve; as a rule, active = well fitted curve in the direction sought with a large enough effect; inconclusive = small, poorly fitted or top-dose-only effect, or another doubt; inactive = no such curve, though single readings can be large; an effect the other way counts as inactive or inconclusive.

Chain of Phospholipid hydroperoxide glutathione peroxidase GPX4 (Homo sapiens) (P36969 whole entry, looked up): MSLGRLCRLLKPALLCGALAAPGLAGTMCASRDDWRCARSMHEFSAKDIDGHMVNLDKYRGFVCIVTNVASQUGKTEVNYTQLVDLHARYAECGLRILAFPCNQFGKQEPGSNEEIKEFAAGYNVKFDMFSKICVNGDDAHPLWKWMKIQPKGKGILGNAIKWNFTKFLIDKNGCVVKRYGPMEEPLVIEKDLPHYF
Chain of Glutathione peroxidase 1 (Homo sapiens) (P07203 whole entry, looked up): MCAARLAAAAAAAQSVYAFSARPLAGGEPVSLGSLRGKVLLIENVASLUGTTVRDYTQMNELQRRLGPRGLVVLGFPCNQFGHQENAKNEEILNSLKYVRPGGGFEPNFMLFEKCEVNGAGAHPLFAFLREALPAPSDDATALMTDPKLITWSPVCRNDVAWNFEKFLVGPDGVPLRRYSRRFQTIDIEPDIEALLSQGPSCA

As to `C=C1C[C@H](O)[C@@H](O)[C@@]2(C)C1[C@@H](O)[C@H]1OC(=O)C3[C@@H](C)[C@@H](O)[C@H](O)C2[C@]31C` (some centres undefined), the Potency result in assay [1], in assay [2], in assay [3], in assay [4], in assay [5] and in assay [6] was “inactive” throughout.

Turning to `C=C(C(=O)O)[C@@H]1CC[C@H](C)[C@@H]2CC(=O)C(C)=C2C1`, the Potency result in assay [1], in assay [2], in assay [3], in assay [5] and in assay [6] was “inactive” throughout. Besides, in assay [4], the Potency is 21.2 µM (active).

With `CCC(C)C(=O)O[C@H]1C[C@](C)(O)[C@]23OC(C)(C)[C@H](C[C@H](OC(=O)c4ccccc4)[C@]2(COC(C)=O)[C@H]1OC(=O)C(C)CC)[C@H]3OC(C)=O` (some centres undefined), the Potency result in assay [1], in assay [2], in assay [3], in assay [4], in assay [5] and in assay [6] was “inactive” throughout.

For the compound `C=C(C)C1CCC2(C(=O)OC3OC(COC4OC(CO)C(O)C(O)C4O)C(OC4OC(C)C(O)C(O)C4O)C(O)C3O)CCC3(C(=O)O)C(CCC4C5(C)CCC(=O)C(C)(C)C5CCC43C)C12` (centres undefined), the Potency result in assay [1] and in assay [2] was “inactive” each time. For the same compound, the outcome in assay [3] is “inactive [at 11.6 µM]”. The activity change, negative = thiol reactive in assay [4] was 183% [at 11.5 µM]. Further, the activity, negative = inhibition in assay [5] is 3.95% [at 11.6 µM]. For the same compound, the redox activity (% of DA3003) in assay [6] is 7.53% [at 11.5 µM].

For `COC(=O)C1=COC(OC2OC(CO)C(O)C(O)C2O)C2C(COC(=O)/C=C/c3ccc(O)cc3)C(O)C(O)C12` (centres undefined), the Potency result in assay [1], in assay [2], in assay [3], in assay [5] and in assay [6] was “inactive” throughout. Further, the Potency in assay [4] was 5.82 µM (active).

`O=C(/C=C/c1ccc(O)cc1)OCC1OC(O)C(OC2OC(CO)C(O)C(O)C2O)C(O)C1O` (centres undefined): the Potency entry in assay [1], in assay [2], in assay [3], in assay [4], in assay [5] and in assay [6] was “inactive” throughout.

With `COc1cnc(-c2ccc(Cn3c(CC(C)(C)C(=O)O)c(SC(C)(C)C)c4cc(OC[C@@H]5Cc6ccccc6N5C(C)=O)ccc43)cc2)nc1`, the Potency entry in assay [1], in assay [2], in assay [3], in assay [4], in assay [5] and in assay [6] was “inactive” each time.

Regarding `C=C1CCc2occ(C)c2[C@H]2[C@H]1[C@@]13O[C@@]1(C[C@@H](C)[C@H]3OC(C)=O)[C@H]1O[C@@]21C`, the Potency result in assay [1], in assay [2], in assay [3], in assay [4], in assay [5] and in assay [6] was “inactive” throughout.

In the case of `CC/C=C/C=C/C1(C)OC(CC(CO)OC)=CC1=O` (centres undefined), the Potency entry in assay [1], in assay [2], in assay [3], in assay [4], in assay [5] and in assay [6] was “inactive” in each case.

For `CCC(CC)CC1(C(=O)Nc2ccccc2SC(=O)C(C)C)CCCCC1`, the Potency entry in assay [1], in assay [2], in assay [3], in assay [4], in assay [5] and in assay [6] was “inactive” each time.

Take `O=C(C1OC1/C=C/c1ccc2c(c1)OCO2)N1CCCCC1` (centres undefined): the Potency result in assay [1], in assay [2], in assay [3], in assay [4], in assay [5] and in assay [6] was “inactive” throughout.

Take `Cc1cn(C[C@H](N)C(=O)O)c(=O)n(Cc2ccsc2C(=O)O)c1=O`: the Potency entry in assay [1], in assay [2], in assay [3], in assay [4], in assay [5] and in assay [6] was “inactive” in each case.

For `C[C@@H](CC[C@@H]1[C@@]2(C)CCCC(C)(C)C2CC[C@@]1(C)O)CC(=O)O` (some centres undefined), the Potency result in assay [1], in assay [2], in assay [3], in assay [4], in assay [5] and in assay [6] was “inactive” each time.

As to `C=C1C(O)CCC2(C)CC3(OC)OC(=O)C(C)=C3CC12` (centres undefined), the Potency entry in assay [1], in assay [2], in assay [3], in assay [4], in assay [5] and in assay [6] was “inactive” in each case.

Turning to `CN(C)CC(c1ccc(O)cc1)C1(O)CCCCC1` (centres undefined), the Potency entry in assay [1], in assay [2], in assay [3], in assay [4], in assay [5] and in assay [6] was “inactive” throughout.

Regarding `C=C1[C@H]2CCC3[C@]4(C)CCC[C@@](C)(C(=O)O)C4CC[C@]3(C2)[C@H]1OC(C)=O` (some centres undefined), the Potency entry in assay [1], in assay [2], in assay [3], in assay [4], in assay [5] and in assay [6] was “inactive” in each case.

Regarding `c1cc(-c2cc(C3CCNCC3)[nH]n2)ccn1`, the Potency result in assay [1], in assay [2], in assay [3], in assay [4], in assay [5] and in assay [6] was “inactive” each time.

`C[C@@H]1CC[C@]2(C(=O)O)CC[C@]3(C)C(=CCC4[C@@]5(C)C[C@@H](O)[C@H](O)[C@@](C)(CO)C5CC[C@]43C)C2[C@H]1C` (some centres undefined): the Potency result in assay [1], in assay [2], in assay [3], in assay [4], in assay [5] and in assay [6] was “inactive” each time.

As to `CC(=O)O[C@@H]1CC2C(C)(C)C(=O)C=C[C@]2(C)C2CC[C@]3(C)C(=CC(=O)[C@@H]3c3ccoc3)[C@@]21C` (some centres undefined), the Potency result in assay [1], in assay [2], in assay [3], in assay [4], in assay [5] and in assay [6] was “inactive” each time.

Source of the values: PubChem BioAssay (NCATS).
